# Only some compounds are listed: those with a hit (about 1.9% of all), similar ones and a draw of the others.
# KLF5 inh: kruppel-like factor 5 inhibition; inhibition, % at 5 µM; AID 1700; 290,000 tested, 0.23% active; DLD-1 KLF5 promoter-luciferase reporter, luminescence;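 active = inhibition above a per-plate limit of that plate's mean compound inhibition plus 3 SD, cut at about 60% in these data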;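 note: 0% = DMSO wells and 100% = LY294002 at 200 µM; higher means less KLF5 promoter-driven luciferase light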
# Ba/F3 V617F tox: reduce viability of Ba/F3 cells dependent on JAK2V617F | inhibition, % at 5.6 µM | Ba/F3 EpoR-JAK2V617F viability, ATP luminescence | 220,000 tested, 1.1% active | AID 1446;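 active = inhibition above the campaign mean plus 3 SD over all tested compounds, cut at about 24% in these data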;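 note: cytokine-independent growth of Ba/F3 cells driven by EpoR plus mutant JAK2; 0% = DMSO-treated cells and 100% = JAK inhibitor I control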
# BaF3 parental: parental Ba/F3 viability inhibition as JAK2V617F counter-screen. AID 1486. 220,000 tested, 1.1% active. CellTiter-Glo ATP luminescence. inhibition, % at 5.6 µM;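 active = inhibition above a per-campaign cutoff, the mean inhibition of all tested compounds plus 3 SD, cut at about 27% in these data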;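 note: 0% = DMSO wells and 100% = JAK Inhibitor I control wells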
# IEC-6 cytotox: IEC-6 cytotoxicity, counter-screen for KLF5 inhibitors; luminescence viability; inhibition, % at 5 µM; 290,000 tested, 0.78% active; AID 1825; in the data active = inhibition above about 22%;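 note: 0% = plate median of test compound wells and 100% = cytotoxic reference compound wells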
# APP transl inh: APP translation inhibition | SH-SY5Y APP 5'UTR-luciferase reporter, luminescence | inhibition, % at 2 µM | 190,000 tested, 0.82% active;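 active = inhibition above a set limit, derived from the sample mean plus 3 SD, cut at about 45% in these data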
# * hit, by the source's call; · = not tested or not shown.
SMILES,KLF5 inh,Ba/F3 V617F tox,BaF3 parental,IEC-6 cytotox,APP transl inh
Nc1nc(CCl)nc(Nc2ccccc2)n1,-11,4,5,-2,-15
CCOC(=O)N1CCN(Cc2cc(Cl)c3cccnc3c2O)CC1,42,3,10,14,83*
S=c1[nH]nc(-c2cccc3ccccc23)n1-c1cccnc1,-18,52*,50*,-3,·
N=c1ccn(Cc2c(Cl)cccc2Cl)cc1,-26,75*,63*,-8,·
CCN1CCN(CC(=O)Nc2c(OC)cccc2OC)CC1,-30,·,·,-3,·
COc1ccc(O)c(/C=N/NC(=O)c2ccc(OCc3cccc(Br)c3)cc2)c1,-43,-2,3,-1,66*
NC(=S)N/N=C\c1c(OCc2ccccc2Cl)ccc2ccccc12,-24,13,4,6,6
COc1ccc(COc2cc(-c3cccc(OC)c3)nc3ccc(N)cc23)cc1,1,81*,84*,6,96*
N#CCSc1nnc(Nc2ccccc2)s1,0,-2,4,-4,11
Cc1ccc(C)c(N=Nc2ccc(O)c3ncccc23)c1,-44,-2,4,12,33
CCn1c(N)nc2c1c(=O)n(C)c(=O)n2C,-29,-3,10,1,-8
Cc1cc(C(=O)NN=C2C3CC4CC(C3)CC2C4)c2ccccc2n1,7,-3,2,7,76*
COc1cccc(/C=N/NC(=O)N/N=C/c2cccc(OC)c2O)c1O,-54,·,·,-6,·
Cc1cccc(NC(=O)CSc2nc3nc(C)cc(C)n3n2)c1,-13,·,·,-5,·
CCN(c1ccccc1)S(=O)(=O)c1ccc(C(=O)NCCCn2ccnc2)cc1,-12,-3,1,5,12
CCCN1CCCc2cc(CN)ccc21,-13,63*,63*,6,0
C(C#CCCCCCCCCC[n+]1ccccc1)#CCCCCCCCCC[n+]1ccccc1,46,·,·,51*,·
O=c1oc(-c2ccccc2)nc2ccsc12,-14,4,39*,4,·
Cc1nc2cc(NC(=O)c3ccc(Cl)cc3)ccc2n1C,-82,·,·,-2,·
COc1ccc(OC)c(Nc2cc(C)c3ccccc3n2)c1,65*,·,·,2,·
OC(c1cc(-c2ccc(C(F)(F)F)cc2)nc(C(F)(F)F)c1)C1CCCCN1 (stereo not given),-2,96*,53*,40*,·
COC(=O)Cn1ncc2c3ccccc3n(C)c2c1=O,-28,0,90*,-7,-10
NC(=S)n1[nH]c(-c2ccc([N+](=O)[O-])cc2)c(N=Nc2ccccc2[N+](=O)[O-])c1=O,4,2,46*,8,14
CCCN1CCC(NC(=O)Nc2cc(Cl)ccc2OC)CC1,3,1,90*,5,0
CCCN(Cc1ccccc1)C(=S)Nc1cccc(C(F)(F)F)c1,-11,34*,33*,-1,4
SMILES,KLF5 inh,Ba/F3 V617F tox,BaF3 parental,IEC-6 cytotox,APP transl inh
O=C(c1ccc(CS(=O)Cc2ccc(Cl)cc2)o1)N1CCN(c2cccc(Cl)c2)CC1 (stereo not given),-9,·,·,-3,·
Cc1ccccc1OCCn1c(S(=O)(=O)O)nc2c(N)ncnc21,-42,·,·,-9,·
O=C(CCCCl)Oc1ccc2cc(-c3ccc4ccccc4n3)c(=O)oc2c1,-25,-5,2,-1,-36
N#CC1=C(N)Oc2cc3ccccc3cc2C1c1cccs1 (stereo not given),-2,-1,4,7,-18
O=C(N/N=C/c1ccc(F)cc1)c1ccc(OCc2ccccc2)cc1,-12,4,49*,-6,·
O=S(=O)(NCC1CCCO1)c1ccc(-c2ccc(S(=O)(=O)NCC3CCCO3)cc2)cc1 (stereo not given),35,52*,80*,3,6
COC(=O)C1SCC2C(=O)N(Cc3ccc(Cl)c(Cl)c3)CC(=O)N21 (stereo not given),-3,3,7,0,14
N=c1n(CCN2CCCC2)c2ccccc2n1CC(O)c1ccc(Cl)c(Cl)c1 (stereo not given),0,102*,104*,101*,4
CN(C)c1nc(N/N=C/c2ccccc2O)nc(Nc2ccc(F)cc2)n1,-3,-2,5,3,48*
O=C(O)CCCNS(=O)(=O)/C=C/c1ccccc1,9,-2,-2,1,-4
CC1(C)CC(=O)C(C(=S)Nc2ccccc2)=C(NCCN2CCOCC2)C1,-15,0,35*,-6,-6
CCCc1cc(=O)c2c(O)ccc(OC)c2o1,-30,0,-4,-4,·
CCn1c(SCc2ccccc2)nnc1-c1cccs1,-11,41*,42*,-11,-12
CCn1cc(CN2CCN(Cc3ccccc3)C(CCO)C2)c2ccccc21 (stereo not given),-36,·,·,0,·
CCC(C(=O)c1ccccc1)N(C(=O)c1ccccc1Cl)N1C(=O)C2C3C=CC(C3)C2C1=O (stereo not given),-16,-4,95*,0,-15
CCCCN(C)C1CCN(C(=S)Nc2cccc(SC)c2)CC1,-21,-4,3,2,-4
N#Cc1c(N2CCCC2)ccc(Br)c1Cl,1,0,39*,-11,·
CC(C)(C)CN1CCN(Cc2cccnc2)CC1CCO (stereo not given),-3,·,·,0,·
C=CCOc1ccc(C2/C(=C(/O)c3ccc(OC)cc3)C(=O)C(=O)N2CCN2CCNCC2)cc1 (stereo not given),-21,·,·,-2,·
CC(=O)Nc1ccc(S(=O)(=O)Oc2ccc3c(c2)C(C)=CC(C)(C)N3)cc1,-8,80*,73*,33*,27
O=C1/C(=C/c2ccccn2)COc2ccccc21,-29,-4,-3,-8,5
CC(=O)c1cccc(N=c2scc(-c3ccc(S(=O)(=O)N4CCOCC4)cc3)n2CCO)c1,-27,43*,47*,4,17
O=C1Cc2cc(S(=O)(=O)Nc3ccccc3Cl)cc3c2N1CCC3,-30,·,·,-6,·
Cc1cc(C(F)F)n2nc(C(=O)Nc3cccnc3Cl)nc2n1,3,-4,95*,4,-4
CCCCOc1ccc(CN=C(N)N)cc1Cl,-15,15,35*,8,·
O=C1c2cccc3c([N+](=O)[O-])ccc(c23)C(=O)N1c1ccccn1,-1,21,10,7,81*
CN1CCN(CCNC(=O)c2ccc3nc(-c4ccc(F)cc4)c(-c4ccc(F)cc4)nc3c2)CC1,-20,·,·,4,·
Cc1cc(NC(=O)CSc2nnc(C3CC3)n2N)c([N+](=O)[O-])cc1C,-5,2,81*,1,0
COC(=O)/C=C/CC(C)OS(N)(=O)=O (stereo not given),-6,·,·,-6,·
N#CCCS(=O)(=O)c1nnnn1-c1ccccc1,4,25*,3,7,9

# Screening data from PubChem.
